Among the data in PubChem BioAssay AID2313 (Broad Institute, 2010) are inhibition values, retold here.

Hit rate of the full screen: of about 22,000 compounds, about 460 (2.1%) were called active. Inconclusive results (about 2%) are left out. This is one part of a sample in which actives are shown more often than they occur. A number with no mark means an inactive call.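 The calls were made as follows: active = mean inhibition across valid replicates above about 65% (limit read from the data); inconclusive = mean under the limit, yet half or more replicates past it; inactive = the rest.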

The nature of the test: Hedgehog pathway signaling inhibitors, primary screen, luminescence, Shh-LIGHT2 cells, Gli-luciferase (AID 2313).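 Also: pathway switched on by Shh-conditioned medium diluted 1 in 25 in low serum.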 The following applies: Shh-LIGHT2 Gli-luciferase reporter, 30 h; stronger effect = higher value. (In general: Reporter assays use an easily measured gene product as a stand-in for the process of interest.)
As a reminder, the inhibition is the drop in the measured response relative to a control, in per cent. Turning to `O=C(Cn1c(=O)n(-c2ccccc2)c(=O)c2cc(-c3ccccc3)sc21)c1cccs1`, the inhibition was -31.1%.

As to `C[C@H]1CN([C@@H](C)CO)C(=O)Cc2cc(NS(=O)(=O)c3cn(C)cn3)ccc2O[C@@H]1CN(C)C(=O)Nc1ccc2c(c1)OCO2`, the inhibition was 2.02%.

`C[C@H]1CN([C@@H](C)CO)C(=O)c2cccc(NC(=O)c3ccncc3)c2O[C@H]1CN(C)C`: the inhibition was -21.4%. In the case of `C[C@H]1CN([C@@H](C)CO)C(=O)Cc2cc(NC(=O)Cc3ccccc3)ccc2O[C@@H]1CN(C)S(=O)(=O)c1ccc(Cl)cc1` it was 22.7%; in that of `Cc1ccc(S(=O)(=O)N(C)C[C@@H]2Oc3ccc(NS(=O)(=O)c4cn(C)cn4)cc3C(=O)N([C@@H](C)CO)C[C@H]2C)cc1`, -8.67%; in that of `COc1ccc(NC(=O)Nc2ccc3c(c2)CC(=O)N([C@H](C)CO)C[C@H](C)[C@H](CN(C)Cc2ccncc2)O3)cc1`, 32.2%. Then `CCN1C(=O)c2cccc3c(NC(=S)NC(=O)c4ccccc4)ccc1c23`, with 86.3% (active); and `COc1ccc(CN(C)C[C@H]2Oc3c(NC(=O)C4CC4)cccc3C(=O)N([C@@H](C)CO)C[C@H]2C)cc1`, with -3.41%; and `C[C@@H]1CCCCO[C@H](CN(C)C(=O)NC2CCCCC2)[C@@H](C)CN([C@H](C)CO)C(=O)c2cc(NC(=O)CCC(F)(F)F)ccc2O1`, with 20.6%. In the case of `CC(C)NC(=O)Nc1ccc2c(c1)C(=O)N([C@@H](C)CO)C[C@@H](C)[C@H](CN(C)Cc1ccc(C(=O)O)cc1)O2` it was -19.8%; in that of `CC(C)NC(=O)Nc1ccc2c(c1)C(=O)N([C@H](C)CO)C[C@H](C)[C@@H](CN(C)CC1CCCCC1)OCCCC[C@@H](C)O2`, -21.5%.

As to `CCOC(=O)c1nnn2c1nc(N1CCN(c3ccccc3)CC1)c1ccccc12`, the inhibition was 37.6%. As for `O=C(CCCCn1cnc2ccccc21)c1ccccc1`, the inhibition is -10.1%. Then `COc1ccc(S(=O)(=O)Nc2cccc3c2O[C@@H](CN(C)C(=O)Nc2ccccc2)[C@@H](C)CN([C@H](C)CO)C3=O)cc1`, with 2.98%; and `C[C@H]1CN([C@@H](C)CO)C(=O)Cc2cc(NC(=O)C3CC3)ccc2O[C@H]1CN(C)C(=O)Nc1ccc(C(F)(F)F)cc1`, with -16.6%; and `Cc1ccc(S(=O)(=O)N(C)C[C@H]2Oc3c(NC(=O)C4CC4)cccc3C(=O)N([C@@H](C)CO)C[C@@H]2C)cc1`, with 28.4%. Take `Cc1noc(C)c1NC(=O)Nc1ccc2c(c1)C(=O)N([C@H](C)CO)C[C@H](C)[C@H](CN(C)Cc1ccncc1)OCCCC[C@@H](C)O2`: the inhibition is 0.0543%. Then `Cc1cccc(NC(=O)c2ccc(C)c(S(=O)(=O)N3CCCC3)c2)c1`, with -48.9%; and `COc1ccc(NC(=O)N(C)C[C@@H]2OCCCC[C@@H](C)Oc3ccc(NS(=O)(=O)c4c(C)noc4C)cc3C(=O)N([C@H](C)CO)C[C@@H]2C)cc1`, with -43%; and `COc1ccc(S(=O)(=O)Nc2cccc3c2O[C@@H](CN(C)S(=O)(=O)c2c(C)noc2C)[C@@H](C)CN([C@H](C)CO)C3=O)cc1`, with 24.8%. In the case of `Cc1ccc(S(=O)(=O)N(C)C[C@@H]2Oc3c(NC(=O)Nc4c(C)noc4C)cccc3C(=O)N([C@@H](C)CO)C[C@@H]2C)cc1` it was -32.7%; in that of `CCCC(=O)Nc1ncnc2c1ncn2C1O[C@@H]2COP(=O)(O)O[C@H]2[C@H]1OC(=O)CCC` (some centres not stated), -62.8%; in that of `Cc1ccc(S(=O)(=O)Nc2cccc3c2O[C@@H](CN(C)S(=O)(=O)c2ccc(C)cc2)[C@H](C)CN([C@@H](C)CO)C3=O)cc1`, -18.7%.

For `Cc1ccc(S(=O)(=O)Nc2cccc3c2O[C@@H](CN(C)S(=O)(=O)c2c(C)noc2C)[C@@H](C)CN([C@H](C)CO)C3=O)cc1`, the inhibition is -7.42%. Then `C[C@H]1CN([C@@H](C)CO)C(=O)Cc2cc(NC(=O)CCC(F)(F)F)ccc2O[C@H]1CN(C)C(=O)NC1CCCCC1`, with -30.3%. With `Oc1c(Cl)cc(Cl)c(Cl)c1Cc1c(O)c(Cl)cc(Cl)c1Cl`, the inhibition is 102% (active). In the case of `CCC/C=C/C=C/C1CC(O)C(O)C1C(=O)O` (configuration not stated) it was -18%; in that of `COc1ccc(NC(=O)N(C)C[C@@H]2Oc3c(NC(=O)c4ccc(-c5nccs5)cc4)cccc3C(=O)N([C@H](C)CO)C[C@@H]2C)cc1`, 20.7%. Consider `C[C@@H]1CN([C@H](C)CO)C(=O)Cc2cc(N(C)C)ccc2O[C@H]1CN(C)S(C)(=O)=O`, for which the inhibition is -5.86%. Then `COc1ccc(NC(=O)N(C)C[C@@H]2Oc3c(NC(=O)Nc4cccc5ccccc45)cccc3C(=O)N([C@@H](C)CO)C[C@H]2C)cc1`, with 3.07%; and `Oc1ccc(CN2CCCC2)c2cccnc12`, with 85% (active).

With `O=C(NCCN1CCCCC1)Nc1cccc2ccccc12`, the inhibition is 48.1%. Then `CCOC(=O)c1nnn2c3ccccc3c(=O)n(C)c12`, with -16.2%; and `C[C@H]1CN([C@@H](C)CO)C(=O)Cc2cc(NS(=O)(=O)c3cccs3)ccc2O[C@H]1CN(C)Cc1ccncc1`, with -17.7%.

For `C[C@H](CO)N1C[C@H](C)[C@@H](CN(C)Cc2ccc(Cl)c(Cl)c2)Oc2c(NC(=O)Nc3ccccc3)cccc2C1=O`, the inhibition is -0.821%. In the case of `O=C1C=C(SCC(=O)c2ccccc2)SC(c2ccc(Cl)cc2)C1` (configuration not stated) it was 82.7% (active). Consider `Cc1ccc(S(=O)(=O)Nc2ccc3c(c2)C(=O)N([C@H](C)CO)C[C@H](C)[C@H](CN(C)S(=O)(=O)c2ccc(F)cc2)OCCCC[C@@H](C)O3)cc1`, for which the inhibition was -17.8%. Then `O=C1C2CC3CC1CC(C(=O)O)(C3)C2`, with -15.4%. Then `O=C(O)c1c(Br)c(Br)c(Br)c(Br)c1-c1c2ccc(=O)cc-2oc2cc(O)ccc12`, with -5.58%; and `O=C(c1ccccc1)c1cnn(-c2ccc(Cl)cc2)n1`, with 79.3% (active); and `C[C@@H]1CN([C@@H](C)CO)C(=O)c2cc(NC(=O)Nc3ccc(C(F)(F)F)cc3)ccc2O[C@@H]1CN(C)Cc1ccncc1`, with 10.7%. In the case of `COc1ccc(S(=O)(=O)Nc2cccc3c2O[C@H](CN(C)C(=O)Nc2cccc4ccccc24)[C@H](C)CN([C@@H](C)CO)C3=O)cc1` it was 46.2%.
